Results as given in PubChem BioAssay AID588689 (Southern Research Specialized Biocontainment Screening …, 2011).
About 1,000 (0.29%) of roughly 340,000 compounds were called active. Cut-off read from the data, not from the text of the source: inconclusive = inhibition above about 29% without an active follow-up result; inactive = below that. The list is a sample of the results. Potency and affinity values are given separately.

Molecular target: Genome polyprotein (Dengue virus type 2 (strain 16681-PDK53)) (UniProt P29991)
Experiment: Dengue-2 NS5 methyltransferase inhibitors, primary screen, biochemical, confirmation dose response (AID 588689)
Conditions: Dengue-2 NS5 methyltransferase capping enzyme assay, at 25 µM, stronger effect = higher value
[1] = measured here: pilot screen replicate inhibition

SMILES | inhibition | inhibition [1] [%]
CCOCCn1c(CN2CCN(C(c3ccccc3)c3ccccc3)CC2)nc2c1c(=O)n(C)c(=O)n2C | -5.88% (inactive) | 
COc1ccc(NC(=O)Nc2ccc3c(c2)CCC3)cc1 | 1.61% (inactive) | 
Cc1ccc(Sc2cc(NCCCO)c([N+](=O)[O-])c3nonc23)cc1 | 16.2% (inactive) | 
CCC(=O)OCCNc1cc(Sc2nc3ccccc3[nH]2)c2nonc2c1[N+](=O)[O-] | 29.8% (inactive) | 
CN(CCO)c1cc(Sc2nc3ccccc3s2)c2nonc2c1[N+](=O)[O-] | 48.2% (inactive) | 
Cc1nnc(Sc2cc(NCCO)c([N+](=O)[O-])c3nonc23)s1 | 1.46% (inactive) | 
CCCC(=O)OCCNc1cc(Sc2nc3ccccc3[nH]2)c2nonc2c1[N+](=O)[O-] | 20.4% (inactive) | 
Cc1nnc(Sc2cc(NCCCO)c([N+](=O)[O-])c3nonc23)s1 | 18.5% (inactive) | 
C[C@@H]1CC=C[C@@H]2[C@H]1C(=O)N(Cc1ccccc1)[C@H]2c1cccc(C#Cc2ccccc2)c1 | -4.3% (inactive) | -5.45
CC(C)=CCC(C)(C)C1OCCN1C(=O)c1ccccc1 (stereo not given) | -7.18% (inactive) | 
Cc1cc(Br)ccc1NC(=O)CN(C)C(=O)C1CCN(C(=O)c2ccc(Cl)cc2)CC1 | -3.75% (inactive) | 
O=C1OC(c2ccccc2)c2ccc3ccccc3c21 (stereo not given) | -10.9% (inactive) | 
CCOc1ccc2c(C)c(Cl)c(=O)oc2c1 | -0.69% (inactive) | 
OCCN1CCN(c2cc(-c3ccccc3)c3ccccc3n2)CC1 | -4.36% (inactive) | 
Cc1ccc(NC(=O)COC(=O)c2c(C)nn(-c3ccccc3)c2C)cc1 | 7.29% (inactive) | 
CC(=O)NN1C(=O)/C(=C\c2ccccc2)SC1=S | -3.17% (inactive) | 
C=CCOc1ccc(/C=C2\SC(=S)N(N3CCOCC3)C2=O)cc1 | -7.66% (inactive) | 
Cc1ccc(/C=C2\SC(=S)N(CCC(=O)NNS(=O)(=O)c3ccc(C)cc3)C2=O)cc1 | -5.09% (inactive) | 
COc1cccc(-n2nnnc2SCC(=O)NCc2ccco2)c1 | -6.77% (inactive) | 
O=C(NCCc1c[nH]c2ccccc12)c1ccco1 | -0.82% (inactive) | 
O=C(CNC(=O)C(c1ccccc1)c1ccccc1)N/N=C\c1ccc(C(=O)O)cc1 | 0% (inactive) | 
Cc1ccc(S(=O)(=O)N2CCN(S(=O)(=O)N3CCOCC3)CC2)cc1C | 2.05% (inactive) | 
COc1ccc(/C=N/NC(=O)c2cc(C)n(-c3ccccc3)c2C)cc1OC | -10.9% (inactive) | 

SMILES | inhibition | inhibition [1] [%]
CCn1c(C)nc2cc(C(=O)N/N=C/c3cccc(OC)c3O)ccc21 | -3.68% (inactive) | 
COc1ccc(/C=N/NC(=O)CCN2CCN(c3ccccc3)CC2)c(OC)c1OC | -0.66% (inactive) | 
Cc1cc(/C=N/NC(=O)c2ccccc2F)c(C)n1-c1ccccc1 | -8.18% (inactive) | 
O=C(CCN1CCN(c2ccccc2)CC1)N/N=C/c1ccccc1O | -10.4% (inactive) | 
O=C(CCc1ccc(S(=O)(=O)N2CCOCC2)cc1)N/N=C/c1cccc(O)c1 | -1.28% (inactive) | 
CCn1c(C)nc2cc(C(=O)N/N=C/c3cccc(O)c3O)ccc21 | -0.82% (inactive) | 
O=C(CCc1ccc(S(=O)(=O)N2CCOCC2)cc1)N/N=C/c1ccc(F)cc1F | -6.07% (inactive) | 
CCOC(=O)CN1C(=O)N[C@@H](c2cccs2)C(C(=O)OC)=C1C | -0.8% (inactive) | 
Cn1ccnc1C(=O)c1cc(SCC(=O)NC2CC2)nc2ccccc12 | 0.73% (inactive) | 
O=C(NCc1nnnn1-c1ccc(F)cc1)c1cc2ccccc2o1 | 9.89% (inactive) | 
CCCCCCCCN1[C@@H](CC(=O)OCC)c2cc(C(F)(F)F)ccc2S1(=O)=O | -6.14% (inactive) | 
CC(C)COc1cccc(C(=O)N(C)CC(=O)Nc2cccc3ccccc23)c1 | -6.94% (inactive) | 
Cc1cccc(CC(=O)Nc2ccon2)c1 | -7.18% (inactive) | 1.51
O=[N+]([O-])c1ccc(N/N=C/c2cccc(O)c2O)c(S(=O)(=O)N2CCOCC2)c1 | 6.18% (inactive) | 
COc1cc(/C=N/Nc2ccc([N+](=O)[O-])cc2S(=O)(=O)N2CCOCC2)cc(OC)c1OC | -2.58% (inactive) | 
NS(=O)(=O)c1ccc(N/N=C/c2ccc(O)cc2O)c([N+](=O)[O-])c1 | 27.2% (inactive) | 
NS(=O)(=O)c1ccc(N/N=C/c2ccccc2C(=O)O)c([N+](=O)[O-])c1 | 4.52% (inactive) | 
Cc1c(OCC(=O)N2CCC(C(N)=O)CC2)ccc2c3c(c(=O)oc12)CCCC3 | -4.35% (inactive) | 
CCOCCCNC(=O)CCc1nnc2n(CCC(C)C)c(=O)c3ccccc3n12 | -4.57% (inactive) | 
CCOc1cc(NC(=S)NCCCN2CCOCC2)c(OCC)cc1NC(=O)C1CCCCC1 | -10.9% (inactive) | 
CC(=O)Nc1ccc2c(c1)CCc1ccccc1-2 | -9.7% (inactive) | 
O=C(O)CCCc1ccc2c(c1)CCc1ccccc1-2 | -0.8% (inactive) | 
CCN(CC(=O)NCc1cccs1)S(=O)(=O)c1ccccc1Cl | 0% (inactive) | 

SMILES | inhibition | inhibition [1] [%]
O=C(NCc1ccncc1)C(=O)NCC1OCCN1S(=O)(=O)c1ccc(F)cc1 (stereo not given) | -3.87% (inactive) | 
CCC(COC(C)=O)Nc1nc2c([nH]1)c(=O)n(C)c(=O)n2C (stereo not given) | 9.2% (inactive) | 
COC(=O)C1=C(C(=O)OC)C(c2cc([N+](=O)[O-])ccc2O)c2sc(=O)[nH]c2S1 (stereo not given) | -1.58% (inactive) | 
COC(=O)c1cc(OC)nc2ccc(Br)cc12 | 4.64% (inactive) | 
COC(=O)C1=C(C(=O)OC)C(c2ccc(OC)c(OC)c2)c2sc(=O)[nH]c2S1 (stereo not given) | 18% (inactive) | 
COC(=O)c1sc2ccccc2c1N | -9.74% (inactive) | 
Cc1ccnc(NC(=O)C2CCCN(c3ncnc4c3nc3n4CCCCC3)C2)c1 (stereo not given) | 0.45% (inactive) | 
COc1cc(/C=N/NC(=O)CC2(C)OCCCO2)ccc1OCc1ccc(Cl)cc1Cl | -4.47% (inactive) | 
COc1cc(/C=N/N=C2/NC(=O)C(CC(=O)O)S2)ccc1OCc1ccc(Cl)cc1 (stereo not given) | 16.7% (inactive) | 
COc1ccc(/C=N/N=C2/NC(=O)C(CC(=O)O)S2)cc1OCc1ccccc1Cl (stereo not given) | 17.8% (inactive) | 
CCOc1cc(/C=N/N=C2/NC(=O)C(CC(=O)O)S2)ccc1OCc1ccc(Cl)cc1Cl (stereo not given) | 25.1% (inactive) | 
CCOc1cc(/C=N/NC(=O)CSc2nnc(C)s2)ccc1OCc1ccccc1Cl | 8.09% (inactive) | 
COc1ccc(/C=N/N=C2/NC(=O)C(CC(=O)O)S2)cc1OCc1ccc(Cl)cc1 (stereo not given) | 13.3% (inactive) | 
O=C1CCc2nc3ccccc3c(=O)n2N1 | -1.38% (inactive) | 
COc1cccc(C(CNc2ccc(S(=O)(=O)N3CCN(C)CC3)cc2[N+](=O)[O-])N(C)C)c1 (stereo not given) | 2.89% (inactive) | 
Cc1onc(-c2c(F)cccc2Cl)c1C(=O)NNC(=O)C1CCN(Cc2cccc(F)c2)CC1 | -7.02% (inactive) | 
COc1ccc(S(=O)(=O)NNC(=O)c2cccs2)cc1 | -2.33% (inactive) | 
COc1ccc(S(=O)(=O)Nc2c(C(=O)O)[nH]c3ccccc23)cc1OC | 1.6% (inactive) | 
COc1cc(C(=O)Nc2c(C(=O)O)[nH]c3ccccc23)cc(OC)c1OC | -6.62% (inactive) | 
O=c1[nH]c2ccccc2c(O)c1-c1ccccc1[N+](=O)[O-] | -7.29% (inactive) | 
O=C(O)c1[nH]c2ccc([N+](=O)[O-])cc2c1-c1ccccc1 | 10.3% (inactive) | 
CSc1nsc(SCC(=O)Nc2ccc(NC(C)=O)cc2)n1 | 2.42% (inactive) | 
COc1ccccc1CNS(=O)(=O)c1cccc2nsnc12 | 3.22% (inactive) | 

SMILES | inhibition | inhibition [1] [%]
Cc1ccc(NC(=O)CSCC(=O)NCc2cccc(C(F)(F)F)c2)cc1 | 0.73% (inactive) | 
O=C(CSc1nc(O)c(C(c2ccccc2)c2ccccc2)c(=O)[nH]1)N1CCOCC1 | -5.31% (inactive) | 
Cc1ccccc1-n1cnnc1SCC(=O)Nc1cccnc1Cl | 2.99% (inactive) | 
CCCCOC(=O)c1ccc(NC(=O)C(=O)NCc2cccnc2)cc1 | -1.56% (inactive) | 
N=C1C(c2nc3ccccc3s2)=C(O)CN1Cc1ccco1 | -1.36% (inactive) | 
Nc1nc(CSC(=S)N2CCOCC2)nc(Nc2ccccc2)n1 | 1.28% (inactive) | 
Cc1ccc(CNC(=O)C2CCC(=O)N2C(C)C)cc1 (stereo not given) | -1.99% (inactive) | 
COc1cc(/C=C2\SC(=O)N(c3ccccc3Cl)C2=O)cc([N+](=O)[O-])c1O | -6.99% (inactive) | 
O=C(NN1C(=O)/C(=C/c2ccc(O)c([N+](=O)[O-])c2)SC1=S)c1ccccc1Cl | -3.59% (inactive) | 
CCc1cccc(N(C(=O)c2csnn2)C(C(=O)NC(C)(C)C)c2ccccn2)c1 (stereo not given) | -5.18% (inactive) | 
CCC(C)NC(=O)Nc1ccccc1C (stereo not given) | -2.79% (inactive) | 
CCC(=O)c1ccc(OCC(O)CN2CCN(S(=O)(=O)N3CCCCC3)CC2)cc1 (stereo not given) | 5.46% (inactive) | 
O=c1oc2ccccc2c2c1C(O)CO2 (stereo not given) | -7.16% (inactive) | 
Cc1c(O)c2ccccc2oc1=O | -7.95% (inactive) | 
OCC1OC2C(NC(=S)N2c2ccccc2)C(O)C1O (stereo not given) | 0.77% (inactive) | 
COc1ccc(C(c2c(C)[nH][nH]c2=O)c2c(C)[nH][nH]c2=O)cc1Br | -3.47% (inactive) | 
Nc1ccccc1O | -6.55% (inactive) | 
Oc1ccccc1O | 0.73% (inactive) | 
O=C(Nc1ccc2c(c1)OCO2)N1CCN(Cc2ccco2)CC1 | 0% (inactive) | 
COc1ccc(NCc2ccc([N+](=O)[O-])s2)c(OC)c1 | 7.28% (inactive) | 
COc1ccc(OC)c(N2C(=O)CCCC2=O)c1 | -1.93% (inactive) | 
COc1ccc(N2C(=O)/C(=C/c3ccc([N+](=O)[O-])cc3)N=C2C)c(OC)c1 | -3.69% (inactive) | 
COc1ccc(OC)c(N2C(=O)c3cccnc3C2=O)c1 | 0.65% (inactive) | 1.22
